Compound activity from PubChem BioAssay.
In the library only some 2.4% were active in any assay of this set; here they are far more common.
D2 ag-1 = agonists of human D2 dopamine receptor (beta-arrestin); P14416; DiscoveRx PathHunter D2 beta-arrestin, luminescence, 90 min; 100% = 57 uM dopamine signal; activation, % (test concentration not listed); 0.084% of 360,000 active; AID 624465; in the data active means activation above about 40%; inconclusive means between about 15% and that limit
Target sequence (P14416 whole entry, looked up): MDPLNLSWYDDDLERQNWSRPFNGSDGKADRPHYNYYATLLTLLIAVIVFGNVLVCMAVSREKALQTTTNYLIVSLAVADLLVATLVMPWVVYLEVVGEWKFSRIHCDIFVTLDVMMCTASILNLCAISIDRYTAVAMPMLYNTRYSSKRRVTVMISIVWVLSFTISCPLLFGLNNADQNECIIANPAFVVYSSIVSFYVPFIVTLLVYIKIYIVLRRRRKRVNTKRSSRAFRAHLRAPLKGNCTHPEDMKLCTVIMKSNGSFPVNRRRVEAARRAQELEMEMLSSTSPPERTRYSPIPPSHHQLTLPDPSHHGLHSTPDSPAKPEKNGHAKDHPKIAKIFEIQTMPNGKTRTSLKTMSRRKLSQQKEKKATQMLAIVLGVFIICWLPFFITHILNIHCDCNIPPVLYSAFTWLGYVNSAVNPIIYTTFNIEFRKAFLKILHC
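Agonist mode: compounds alone added to overnight-plated D2 PathHunter cells for 90 min at 37 C, with 57 uM final dopamine (EC100) defining full response. Beta-arrestin recruitment detected by chemiluminescent reagent, read after 1 h at ambient temperature.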
D2 antag = D2 dopamine receptor (human) antagonism; P14416; HEK293 TREx D2 cells, calcium flux, dopamine EC80; inhibition, % at 10 µM; 2% of 340,000 active; AID 485344; in the data active means inhibition above about 30%; inactive means below that, where a call was filed
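In this primary screen, negative modulation is detected by tracking calcium flux after an EC80 dopamine challenge in inducible HEK293 T-REx D2 cells preexposed to test compound for 180 s.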
D2 PAM-1 = potentiates the human D2 dopamine receptor allosterically. AID 624464. DiscoveRx D2 beta-arrestin cells, luminescence, 90 min; 100% = 57 uM dopamine signal. potentiation, % (no concentration beside the values). 0.23% of 360,000 active; in the data active means potentiation above about 50%; inconclusive means mostly about 30% to 49%
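PathHunter D2 cells, attached overnight at 37 deg C, received compound in DMSO plus dopamine at EC20 (50 nM final) for 90 min at 37 deg C. Beta-arrestin recruitment was read as luminescence after 1 h with detection reagent at ambient temperature.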
D2 ag-2 = D2 dopamine receptor (human) agonism | 0.53% of 340,000 active | HEK293 T-REx D2 cells, calcium flux agonist mode | P14416 | activation, % at 2 µM | AID 485358;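 active means activation over 3 SD above normal in the single-dose calcium agonist read, cut at about 30% in these data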
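In this primary screen, compounds producing a positive calcium signal within 180 s of addition to tetracycline-induced, force-coupled HEK293 Trex D2 cells are flagged; cells are dye-loaded with a no-wash calcium kit beforehand.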
D2 PAM-2 = positively modulates the human D2 dopamine receptor allosterically; P14416; HEK293 T-REx D2, calcium flux, EC20 dopamine potentiation; potentiation, % at 10 µM; 0.34% of 340,000 active; AID 485347;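 active means potentiation over 3 SD above the plate norm, cut at about 30% in these data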
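Primary screen. Calcium kinetics in induced HEK293 T-REx D2 cells: compound pre-addition 180 s, EC20 dopamine, 180 s more.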
Each line names hits and unclear results; the compound was inactive in the other large screens.

CC(c1n[nH]c(=S)n1-c1ccc(F)cc1)N1CCCCC1 (centres undefined)	none
O=C(Nc1nc2ccccc2[nH]1)c1ccc(OC(F)F)cc1	none
Cc1nn(C(C)C(=O)N2CCOCC2)c(C)c1[N+](=O)[O-] (centres undefined)	none
Cc1cc(C)nc(/N=C(\N)Nc2ccc(C)c([N+](=O)[O-])c2)n1	none
Cc1[nH]c2ccccc2c1CCNC(=O)c1ccc2c(c1[N+](=O)[O-])C(=O)c1ccccc1C2=O	D2 ag-1 inconclusive, D2 PAM-1 93.1
Cc1nc(SCC(=O)NCc2ccco2)c2c3c(sc2n1)CCCC3	D2 antag 36
Cc1cc(N)nc(SCC(=O)N2C(C)CCCC2C)n1 (centres undefined)	D2 PAM-2 34
CN(Cc1ccccc1)C(=O)CN1CCN(C(c2ccccc2)c2ccccc2)CC1	D2 antag 51
CC(C)Cc1nn2c(=O)cc(COC(=O)c3cccc(NC(=O)c4ccccc4)c3)nc2s1	none (no result: D2 ag-1, D2 antag, D2 PAM-1)
CCO[C@H]1OC(C(=O)O)=C[C@@H](c2csc3ccccc23)[C@@H]1CCCO	D2 antag 32
O=c1c(Cc2ccc(F)cc2)c(O)ccn1CCc1ccccn1	D2 antag 41
CCC(C)n1nccc1NC(=O)C(C)Cl (centres undefined)	none
O=C1N=c2ccccc2=C1c1sc(=S)n(CC2CCCO2)c1O (centres undefined)	D2 PAM-1 107.6
COc1ccc(/C=N/NC(=O)c2ccc(CN3c4cccc5cccc(c45)S3(=O)=O)cc2)cc1	D2 PAM-2 38
Cc1cc(-n2c(C)cc(C(=O)CSc3ncnc4ccccc34)c2C)no1	none (no result: D2 antag, D2 ag-2, D2 PAM-2)
COc1ccc(Cc2nc3ccc(C(=O)N4CCC[C@H]4CO)cc3o2)cc1	none
O=C(CN1C(=O)S/C(=C\c2ccc(F)cc2)C1=O)NC1C=CS(=O)(=O)C1 (centres undefined)	none
CC(CN1CCN(CCOCCO)CC1)CN1c2ccccc2Sc2ccc(Cl)cc21 (centres undefined)	none (no result: D2 antag, D2 ag-2, D2 PAM-2)
O=C(CC1NCCN(Cc2ccccc2)C1=O)Nc1ccc(Cl)cc1 (centres undefined)	none
O=C(c1ccccc1O)N1N=C(C(F)(F)F)CC1(O)c1ccc([N+](=O)[O-])cc1 (centres undefined)	none
CCn1cc(CN2CCC(C(=O)Nc3cccc(-c4cccc(F)c4)c3)CC2)cn1	none
Cc1ccc(S(=O)(=O)N(C)C)cc1NC(=O)c1cc(-c2ccncc2)nc2ccccc12	none (no result: D2 antag, D2 ag-2, D2 PAM-2)
COc1cccc(-c2c(NC(=O)c3ccco3)oc3ccc(Cl)cc3c2=O)c1	none
O=C(NCc1n[nH]c(=S)n1-c1cccc(Cl)c1)c1ccc(S(=O)(=O)N2CCCCC2)cc1	D2 PAM-2 33
Cc1ccc(NC(=O)c2cc(S(=O)(=O)NCCC3=CCCCC3)ccc2F)cc1	none
C[C@H](CO)N1C[C@H](C)[C@@H](CN(C)C(=O)Nc2ccc3c(c2)OCO3)Oc2ccc(NC(=O)CCC(F)(F)F)cc2C1=O	none (no result: D2 antag, D2 ag-2, D2 PAM-2)
CSc1cccc(NC(=O)CN(c2cccc(C)c2)S(C)(=O)=O)c1	D2 antag 30
O=C(N/N=C/C=C/c1ccccc1[N+](=O)[O-])c1cc(-c2ccccc2)n[nH]1	none
CC(C)Oc1ccc(C(=O)Nc2nc3ccccc3[nH]2)cc1	D2 PAM-2 105
C/C=C(\C)CN1CCN(c2cc(C)ccc2C)CC1	none
CC(C)(C)OC(=O)C[C@H]1C/C=C\C[C@@H](CC(=O)NCCO)C(=O)N2CCC[C@H]2COC1=O	none (no result: D2 antag, D2 ag-2, D2 PAM-2)
OCC1(Cc2ccccc2)CCN(Cc2cnn(-c3ccccc3F)c2)CC1	D2 antag 31
Cc1cc(C)n2nc(C(=O)OCC(=O)Nc3ccc(C)c(F)c3)nc2n1	none (no result: D2 antag, D2 ag-2, D2 PAM-2)
CCOc1cccc2cc(C(=O)Oc3ccc(OC)cc3)c(=O)oc12	none
COc1ccc2c(c1O)C(=O)c1ccccc1C2=O	none (no result: D2 ag-1, D2 PAM-1)
O=C(Nc1ccc(N2CCN(C(=O)c3ccco3)CC2)cc1)c1ccc([N+](=O)[O-])cc1Cl	none
Cc1ccccc1-c1cc(C(=O)N/N=C/c2cccnc2)c2ccccc2n1	D2 antag 33
COc1cccc(-c2csc(N3CCN(C(=S)Nc4ccccc4)CC3)n2)c1	none
COCCCNC(=O)CN(c1cc(Cl)ccc1OC)S(=O)(=O)c1ccc(C)c([N+](=O)[O-])c1	none
COc1ccc(C(=O)O/N=C(\N)Cc2ccc([N+](=O)[O-])cc2)c(OC)c1	D2 ag-1 42, D2 PAM-1 inconclusive
CCN(CC)c1ccc(/C=C2/C(=O)c3ccc(C(=O)O)cc3C2=O)cc1	D2 ag-2 84
C=CCN(C1CCCCC1)S(=O)(=O)c1ccc2c(c1)oc(=O)n2C	none
CSc1ccc(CN2CCC(Cc3ccccc3)CC2)cc1	D2 antag 31
COC(=O)c1ccc(NC(=O)NC2CCCCC2)cc1	none
COc1ccc(-c2cc(C#N)nc(N3CCN(C)CC3)n2)cc1	D2 antag 55.0
CCCCOc1ccccc1N1CCN(CCCN2C(=O)C3CCCN3C2=O)CC1 (centres undefined)	D2 antag 76
O=C(COC(=O)c1cc(-c2ccccc2)nc2ccccc12)c1ccc(Br)cc1	none (no result: D2 ag-1, D2 antag, D2 PAM-1, D2 ag-2)
Cc1cc[n+](CC(=O)N2CCCc3ccccc32)cc1	D2 antag 39
CC(=O)c1cccc(NC(=S)N2CCN(c3ccccn3)CC2)c1	D2 ag-2 39.9
CN(C)C1=NC[C@H](Cc2ccccc2)N1CCc1cccc(F)c1	none
Fc1ccc(-c2nc(Nc3ccc(F)c(Cl)c3)nc3c2COc2ccccc2-3)cc1	none (no result: D2 ag-1, D2 antag, D2 PAM-1)
Cc1ccccc1C1N(c2nccs2)C(=O)C2CCCN21 (centres undefined)	none
O=c1[nH]c(C2CCCN(S(=O)(=O)c3cccc(Cl)c3)C2)nc2c1nnn2Cc1ccc2c(c1)OCCO2 (centres undefined)	none
CC1=Nc2ccc(Br)cc2C(c2ccccc2)N1CC(=O)NN (centres undefined)	D2 antag 36.1
c1ccc(CC2CCN(Cc3ccccn3)CC2)cc1	D2 antag 30
CC(=O)Nc1ccc(S(=O)(=O)Oc2cccc(N3C(=O)C4CC=CCC4C3=O)c2)cc1 (centres undefined)	none
CCc1ccc(C2(O)CC(C(F)(F)F)=NN2C(=O)Cc2ccc([N+](=O)[O-])cc2)cc1 (centres undefined)	D2 antag 33
CCOC(=O)C1=NN(C(=O)c2ccc(C)cc2)C(O)(c2ccc(Cl)cc2)C1 (centres undefined)	D2 ag-2 31
O=C(CSc1ncn[nH]1)Nc1c(Br)cc([N+](=O)[O-])cc1Br	D2 ag-1 inconclusive
COc1ccc(C(=O)NCc2cnn(C)c2)cc1OC1CCN(C(C)C)CC1	none
CCC(=O)N1CCc2cc(S(=O)(=O)CCC(=O)NCCc3ccc(OC)c(OC)c3)ccc21	D2 antag 37
CC(=O)c1cccc(NS(=O)(=O)c2ccc(N/C=C\C(=O)c3ccc(C)cc3)cc2)c1	D2 PAM-1 64
CCc1noc(C)c1C(=O)N1CCCSC1=Nc1ccccc1C(C)C	none
CC(C)(C)c1cc(NC(=O)COC(=O)c2ccc3c(=O)n4c(nc3c2)CCC4)n(-c2ccccc2)n1	D2 PAM-2 46
Cc1ccc(Cn2cc(S(=O)(=O)c3ccc(C(C)C)cc3)c(=O)c3cc4c(cc32)OCO4)cc1	D2 antag 36
Cc1nn(C)cc1C(=O)/C=C/c1ccc([N+](=O)[O-])cc1	none
